Reference: PubChem BioAssay (Tox21)
Results filed as inconclusive are left out. Calls of active or inactive are those of the source. Unless noted, calls come from the whole dose curve.

How the values were obtained:
[1] = Nuclear factor erythroid 2-related factor 2/antioxidant responsive element (Nrf2/ARE) small molecule agonists: qHTS cell viability counter screen in human keratinocytes (AID 1919968; active = well fitted curve in the direction sought with a large enough effect in the repeat runs; an effect the other way counts as inactive or inconclusive; note: nearly all actives have a fitted effect of over 55% in size; note: potency is the fitted concentration of half-maximal effect)
Procedure, shortened: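 KeratinoSens cells (HaCaT keratinocytes stably carrying an ARE-luciferase reporter) were seeded at 1,500 cells/well and rested 5 h at 37 C/5% CO2. They were then exposed to compounds in DMSO for 23 h. Viability was read by CellTiter-Fluor fluorescence after 1 h.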

[2] = Nuclear factor erythroid 2-related factor 2/antioxidant responsive element (Nrf2/ARE) small molecule agonists: luciferase reporter gene qHTS assay in human keratinocytes (AID 1919969); note: nearly all actives have a fitted effect of over 35% in size; note: potency is the fitted concentration of half-maximal effect
[3] = biological target: Gonadotropin-releasing hormone receptor (Homo sapiens) (UniProt P30968); assay: Human gonadotropin-releasing hormone receptor (GnRHR) small molecule agonists, calcium flux assay in GnRHR-HEK293 cells (AID 1920063); note: nearly all actives have a fitted effect of over 35% in size
Gonadotropin-releasing hormone receptor (Homo sapiens), sequence (P30968 whole entry, looked up): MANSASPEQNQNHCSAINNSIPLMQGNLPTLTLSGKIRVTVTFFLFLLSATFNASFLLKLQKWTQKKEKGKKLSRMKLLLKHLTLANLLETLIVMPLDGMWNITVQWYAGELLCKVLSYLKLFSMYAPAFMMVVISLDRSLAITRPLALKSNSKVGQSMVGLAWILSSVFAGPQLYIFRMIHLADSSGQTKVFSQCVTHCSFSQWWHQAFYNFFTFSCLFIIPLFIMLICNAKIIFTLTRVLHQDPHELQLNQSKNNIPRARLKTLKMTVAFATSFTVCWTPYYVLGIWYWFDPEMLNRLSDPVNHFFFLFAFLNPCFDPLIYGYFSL
Procedure, shortened: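 HEK293 cells stably expressing human GnRHR were plated 18 h at 37 °C, loaded with calcium dye 1 h at 37 °C, then given compound in agonist mode; fluorescence (Ex/Em 480/540) read kinetically for 3 min at 1 s intervals.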

[4] = biological target: KiSS-1 receptor (Homo sapiens) (UniProt Q969F8); assay: Human kisspeptin (KISS1R) small molecule agonists, calcium flux assay in KISS1R-HEK293 cells (AID 1920064; active = well fitted curve in the direction sought with a large enough effect in the repeat runs; an effect the other way counts as inactive or inconclusive)
KiSS-1 receptor (Homo sapiens), sequence (Q969F8 whole entry, looked up): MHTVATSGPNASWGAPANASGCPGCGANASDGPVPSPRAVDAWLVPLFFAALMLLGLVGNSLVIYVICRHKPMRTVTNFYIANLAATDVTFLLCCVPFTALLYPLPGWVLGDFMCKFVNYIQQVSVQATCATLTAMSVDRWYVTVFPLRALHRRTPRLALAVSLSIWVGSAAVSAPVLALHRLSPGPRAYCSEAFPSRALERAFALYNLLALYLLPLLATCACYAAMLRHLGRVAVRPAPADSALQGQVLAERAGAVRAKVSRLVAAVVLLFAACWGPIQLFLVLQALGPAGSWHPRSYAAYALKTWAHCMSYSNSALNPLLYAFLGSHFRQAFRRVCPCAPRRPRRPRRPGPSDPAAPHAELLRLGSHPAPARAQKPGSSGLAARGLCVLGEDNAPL
Procedure, shortened: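 HEK293 cells stably expressing human KISS1R were plated 18 h at 37 °C, loaded with calcium dye for 1 h at 37 °C, then given compound by pin tool. Fluorescence (Ex/Em 480/540) was read kinetically for 3 min.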

[5] = p53 small molecule agonists, cell-based qHTS assay with rat liver microsomes (AID 1963578)
Procedure, shortened: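 With rat liver microsomes and NADPH present (0.5 mg/mL final each), p53RE-bla cells are treated with compound for 16 h at 37 C. LiveBLAzer detection mixture is then applied for 2 h at room temperature in the dark.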

[6] = p53 small molecule agonists, cell-based qHTS assay with human liver microsomes: qHTS cell viability counter screen (AID 1963579); note: nearly all actives have a fitted effect of over 45% in size
Procedure, shortened: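 In this multiplexed counter screen, the reporter plates were subsequently treated with CellTiter-Glo so that cell viability, reflected by luminescence, could be recorded for p53RE-bla cells dosed 16 h with compounds under microsomal activation (HLM and NADPH).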

[7] = p53 small molecule agonists, cell-based qHTS assay with rat liver microsomes: qHTS cell viability counter screen (AID 1963580); note: nearly all actives have a fitted effect of over 45% in size; note: potency is the fitted concentration of half-maximal effect
Procedure, shortened: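 p53RE-bla HCT-116 cells were exposed 16 h at 37 C to compounds with rat liver microsomes (0.5 mg/mL) and NADPH (0.5 mg/mL). Viability was measured in the same wells as ATP content by CellTiter-Glo luminescence.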

[8] = p53 small molecule agonists, cell-based qHTS assay: qHTS cell viability counter screen (AID 1963581); note: nearly all actives have a fitted effect of over 45% in size; note: potency is the fitted concentration of half-maximal effect
Procedure, shortened: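 p53RE-bla HCT-116 cells were exposed to compounds for 16 h at 37 C; after the beta-lactamase FRET read in the same wells, CellTiter-Glo was added and luminescence (intracellular ATP) read after 30 min at room temperature.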

[9] = p53 small molecule agonists, cell-based qHTS assay (AID 1963582; active = well fitted activation curve with a large enough effect in the signal ratio in the repeat runs, not every such curve was filed as active; the % refers to the signal ratio)
Procedure, shortened: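 p53RE-bla beta-lactamase reporter cells rested 5 h at 37 C/5% CO2, then received compounds in DMSO by pin transfer and were incubated 16 h at 37 C. LiveBLAzer B/G FRET substrate was loaded for 2 h at room temperature before fluorescence reading.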

[10] = biological target: 5-hydroxytryptamine receptor 2A (Homo sapiens) (UniProt P28223); assay: 5-hydroxytryptamine receptor 2A (HTR2A) small molecule antagonists, cell-based qHTS assay (AID 1963586); note: nearly all actives have a fitted effect of over 45% in size
5-hydroxytryptamine receptor 2A (Homo sapiens), sequence (P28223 whole entry, looked up): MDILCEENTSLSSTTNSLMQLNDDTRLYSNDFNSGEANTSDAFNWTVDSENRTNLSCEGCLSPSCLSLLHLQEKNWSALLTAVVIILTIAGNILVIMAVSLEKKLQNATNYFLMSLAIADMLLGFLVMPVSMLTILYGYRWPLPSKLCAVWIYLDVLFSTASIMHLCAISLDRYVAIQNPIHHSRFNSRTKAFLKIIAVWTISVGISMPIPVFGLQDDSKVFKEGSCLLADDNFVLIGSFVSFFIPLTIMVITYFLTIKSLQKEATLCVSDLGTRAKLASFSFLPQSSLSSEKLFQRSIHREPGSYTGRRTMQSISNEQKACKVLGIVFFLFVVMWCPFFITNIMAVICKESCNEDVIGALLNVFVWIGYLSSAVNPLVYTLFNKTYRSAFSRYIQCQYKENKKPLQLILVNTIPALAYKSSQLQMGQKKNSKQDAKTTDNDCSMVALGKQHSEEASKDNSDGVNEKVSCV
Procedure, shortened: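 Antagonist-mode intracellular calcium assay: DOI (4 nM) added after 5 min compound pre-incubation at room temperature to dye-loaded HTR2A-CHO cells. Fluorescence followed for 3 min, sampled every second.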

[11] = biological target: 5-hydroxytryptamine receptor 2A (Homo sapiens) (UniProt P28223); assay: 5-hydroxytryptamine receptor 2A (HTR2A) small molecule agonists, cell-based qHTS assay (AID 1963587); note: nearly all actives have a fitted effect of over 30% in size
Procedure, shortened: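 CHO cells stably expressing human HTR2A, plated 18 h, loaded with calcium dye 1 h at 37 C. Agonist mode: compounds added and intracellular calcium fluorescence recorded kinetically for 2 min at 1 sec intervals.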

[12] = biological target: Muscarinic acetylcholine receptor M1 (Homo sapiens) (UniProt P11229); assay: Cholinergic receptor muscarinic 1 (CHRM1) small molecule antagonists, cell-based qHTS assay (AID 1963588); note: nearly all actives have a fitted effect of over 40% in size
Muscarinic acetylcholine receptor M1 (Homo sapiens), sequence (P11229 whole entry, looked up): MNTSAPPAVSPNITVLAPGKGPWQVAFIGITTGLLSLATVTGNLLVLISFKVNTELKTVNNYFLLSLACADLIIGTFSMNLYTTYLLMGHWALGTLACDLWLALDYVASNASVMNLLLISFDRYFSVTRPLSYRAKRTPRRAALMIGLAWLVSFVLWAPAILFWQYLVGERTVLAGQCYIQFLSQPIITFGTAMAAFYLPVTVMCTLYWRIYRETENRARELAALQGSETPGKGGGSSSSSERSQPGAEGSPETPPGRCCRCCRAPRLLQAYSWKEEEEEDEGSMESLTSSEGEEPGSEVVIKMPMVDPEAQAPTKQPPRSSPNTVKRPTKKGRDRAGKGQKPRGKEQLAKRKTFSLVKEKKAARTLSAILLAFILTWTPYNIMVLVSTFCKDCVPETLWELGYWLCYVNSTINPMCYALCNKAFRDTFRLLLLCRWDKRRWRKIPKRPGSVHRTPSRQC
Procedure, shortened: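 CHRM1-CHO calcium-flux assay, antagonist mode. Cells were seeded 18 h, dye-loaded 1 h at 37 C and given compound for 5 min at RT, then acetylcholine was added at 50nM. FDSS fluorescence was read 3 min; 15 concentrations, three runs.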

[13] = biological target: Muscarinic acetylcholine receptor M1 (Homo sapiens) (UniProt P11229); assay: Cholinergic receptor muscarinic 1 (CHRM1) small molecule agonists, cell-based qHTS assay (AID 1963589); note: nearly all actives have a fitted effect of over 35% in size
Procedure, shortened: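 CHO cells stably expressing human CHRM1, seeded 18 h at 37 C/5% CO2, dye-loaded 1 h at 37 C, then given compound in agonist mode; intracellular calcium fluorescence read kinetically at 1 s intervals. Fifteen concentrations, three independent runs.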

[14] = cAMP Responsive Elements (CRE) small molecule agonists, cell-based qHTS assay (AID 1963590)
Procedure, shortened: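 CRE-bla HEK 293T cells in DMEM with 10% dialyzed FBS, NEAA, pyruvate and 25 mM HEPES were plated 18 h at 37 C/5% CO2, then exposed to compounds in DMSO for 3 h before LiveBLAzer B/G FRET substrate addition.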

[15] = cAMP Responsive Elements (CRE) small molecule antagonists, cell-based qHTS assay (AID 1963591; active = well fitted inhibition curve with a large enough effect in the signal ratio in the repeat runs, not every such curve was filed as active; the % refers to the signal ratio; note: potency is the fitted concentration of half-maximal effect)
Procedure, shortened: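 CRE-bla HEK293T cells were plated 18 h at 37 °C/5% CO2, pinned with compound in DMSO, then stimulated with NKH477 at 0.25 uM final for 3 h. LiveBLAzer B/G FRET substrate was added and plates incubated 2 h at room temperature.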

[16] = biological target: D(2) dopamine receptor (Homo sapiens) (UniProt P14416); assay: Dopamine D2 receptor (DRD2) small molecule antagonists, cell-based qHTS assay (AID 1963595; active = well fitted inhibition curve with a large enough effect in the signal ratio in the repeat runs, with a control signal flat; the % refers to the signal ratio; note: potency is the fitted concentration of half-maximal effect)
D(2) dopamine receptor (Homo sapiens), sequence (P14416 whole entry, looked up): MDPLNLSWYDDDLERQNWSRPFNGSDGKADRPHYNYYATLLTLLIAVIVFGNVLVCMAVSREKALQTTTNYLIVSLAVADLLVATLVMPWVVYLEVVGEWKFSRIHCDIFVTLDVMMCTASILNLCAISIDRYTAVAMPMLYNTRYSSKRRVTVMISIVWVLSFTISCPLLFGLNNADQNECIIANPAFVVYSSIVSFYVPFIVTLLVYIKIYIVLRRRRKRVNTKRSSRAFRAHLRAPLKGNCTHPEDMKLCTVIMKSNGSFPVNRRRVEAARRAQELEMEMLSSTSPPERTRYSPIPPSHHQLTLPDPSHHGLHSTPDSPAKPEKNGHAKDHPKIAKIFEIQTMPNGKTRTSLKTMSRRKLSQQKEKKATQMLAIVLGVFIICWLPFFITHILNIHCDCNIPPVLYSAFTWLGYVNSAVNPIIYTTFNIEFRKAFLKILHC
Procedure, shortened: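 HTRF cAMP read-out at 665 and 620 nm emission (340 nm excitation). Antagonist mode: compounds were tested against 12 nM quinpirole in DRD2-HEK293 cells, with 200 nM NKH477 raising cAMP and 0.1 mM Ro20-1724 blocking its breakdown.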

[17] = biological target: Beta-2 adrenergic receptor (Homo sapiens) (UniProt P07550); assay: Adrenergic beta2 receptor (ADRB2) small molecule antagonists, cell-based qHTS assay (AID 1963592); note: nearly all actives have a fitted effect of over 50% in size; note: potency is the fitted concentration of half-maximal effect; for activity change, negative = inhibition: series mostly up to about 92 µM
Beta-2 adrenergic receptor (Homo sapiens), sequence (P07550 whole entry, looked up): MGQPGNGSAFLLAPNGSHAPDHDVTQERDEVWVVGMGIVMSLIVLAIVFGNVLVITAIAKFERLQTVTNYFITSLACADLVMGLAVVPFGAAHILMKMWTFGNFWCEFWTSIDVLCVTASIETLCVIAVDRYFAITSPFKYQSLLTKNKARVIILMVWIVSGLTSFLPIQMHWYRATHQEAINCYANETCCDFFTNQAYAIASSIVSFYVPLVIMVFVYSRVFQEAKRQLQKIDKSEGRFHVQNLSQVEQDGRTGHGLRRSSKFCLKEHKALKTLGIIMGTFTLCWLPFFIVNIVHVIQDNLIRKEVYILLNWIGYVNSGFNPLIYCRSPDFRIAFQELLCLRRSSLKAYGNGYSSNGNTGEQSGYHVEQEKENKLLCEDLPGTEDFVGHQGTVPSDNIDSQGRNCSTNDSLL
Procedure, shortened: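 Cells (CHO, stable ADRB2 overexpression) incubated 18-20hr at 37C; compounds added from DMSO; agonist mix (1nM isoproterenol, 100uM IBMX, 25uM Ro-20-1724) added; 0.5hr RT; d2-cAMP and anti-cAMP-cryptate added; 1hr RT; 665/615 nm read.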

[18] = G protein-coupled receptor (GPCR) small molecule agonists, calcium flux assay: HEK293 wild type cell line counter screen (AID 1920065)
Procedure, shortened: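 Cells were plated and cultured 18 h at 37 C/5% CO2, then loaded with calcium dye for 1 h at 37 C. Compounds in DMSO were pin-transferred in agonist mode, and fluorescence (Ex/Em 480/540) was read kinetically for 3 min at 1 s intervals.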

[19] = biological target: D(2) dopamine receptor (Homo sapiens) (UniProt P14416); assay: Dopamine D2 receptor (DRD2) small molecule agonists, cell-based qHTS assay (AID 1963594); note: nearly all actives have a fitted effect of over 35% in size
Procedure, shortened: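 HEK293 cells stably expressing human DRD2, pre-treated with PDE inhibitor Ro20-1724 (0.1 mM final) and compound 10 min at room temperature, then stimulated with NKH477 (200nM […]) for 30 min. cAMP read by HTRF (665/620 nm).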

[20] = biological target: Beta-2 adrenergic receptor (Homo sapiens) (UniProt P07550); assay: Adrenergic beta2 receptor (ADRB2) small molecule agonists, cell-based qHTS assay (AID 1963593);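 note: CHO cells stably overexpressing human ADRB2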
Procedure, shortened: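 CHO cells stably over-expressing ADRB2 were plated overnight at 37C, then dosed with compounds plus a stimulation mix containing 100uM IBMX and 25uM Ro-20-1724 for 0.5hr at room temperature. cAMP was measured by HTRF competition, 1hr.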
% is set by controls: 0 for no effect and ±100 for the full control effect.

CN(C)CCCN(C)C
inactive: activity change, negative = cytotoxicity [1] 3.36% [at 8.39 µM] | activity, positive = activation [2] -12.5% [at 8.39 µM] | activity change [3] -0.775% [at 5.22 µM, stronger effect = higher value] | activation [4] -0.798% [at 6.97 µM] | activation [5] 5.56% [at 5.99 µM] | activity change, negative = cytotoxicity [6] -2.9% [at 5.99 µM] | activity change, negative = cytotoxicity [7] 0.34% [at 5.99 µM] | activity change, negative = cytotoxicity [8] -23% [at 5.99 µM] | activation [9] 3.48% [at 5.99 µM] | activity, negative = inhibition [10] 12.1% [at 5.62 µM] | activation [11] -0.769% [at 7.02 µM] | activity, negative = inhibition [12] 1.9% [at 5.58 µM] | activation [13] -0.0477% [at 6.97 µM] | activation [14] -0.0363% [at 8.39 µM] | activity change, negative = inhibition [15] -6.12% [at 8.39 µM] | activity change, negative = inhibition [16] 3.98% [at 8.38 µM]

O=C(Nc1ccc(Cl)c(Cl)c1)c1cc(Cl)cc(Cl)c1O
active: Potency [1] 3.44 µM | Potency [2] 27.3 µM | Potency [7] 40.8 µM | Potency [8] 4.08 µM | Potency [17] 24.3 µM
inactive: Potency [3] | Potency [4] | Potency [5] | Potency [16]

COc1ccc(/C=C/C(=O)c2ccc(OC)cc2OC)cc1
inactive: Potency [1] | Potency [3] | Potency [4] | Potency [18] | Potency [8] | Potency [10] | Potency [11] | Potency [13] | Potency [17] | Potency [19] | Potency [16]
active: Potency [2] 29.8 µM

CC/C=C\C/C=C\C/C=C\CCCCCCCC(=O)OCC
active: Potency [2] 70.1 µM
inactive: Potency [1] | Potency [3] | Potency [4] | Potency [18] | Potency [10] | Potency [11] | Potency [13] | Potency [17] | Potency [19] | Potency [16]

CC1(C)[C@H](C(=O)O)N2C(=O)C[C@H]2S1(=O)=O
inactive: Potency [1] | Potency [2] | Potency [3] | Potency [4] | Potency [18] | Potency [9] | Potency [14] | Potency [17] | Potency [19] | Potency [16]
active: Potency [15] 1.33 µM

Nc1c(I)cc(I)c(C(=O)N(CCC(=O)O)c2ccccc2)c1I
inactive: Potency [1] | Potency [2] | Potency [3] | Potency [4] | Potency [6] | Potency [7] | Potency [8] | Potency [9] | Potency [10] | Potency [11] | Potency [12] | Potency [13] | Potency [14] | Potency [15] | Potency [17] | Potency [20] | Potency [19] | Potency [16]

CCCCCCCCCCCCN1CCCCCC1=O
inactive: Potency [2] | Potency [3] | Potency [4] | Potency [5] | Potency [6] | Potency [7] | Potency [10] | Potency [11] | Potency [13] | Potency [14] | Potency [15] | Potency [17] | Potency [20] | Potency [19] | Potency [16]
active: Potency [1] 61.1 µM

Nc1cccc(O)c1
inactive: Potency [1] | Potency [2] | Potency [3] | Potency [4] | Potency [6] | Potency [7] | Potency [8] | Potency [10] | Potency [11] | Potency [12] | Potency [13] | Potency [14] | Potency [15] | Potency [17] | Potency [20] | Potency [19] | Potency [16]

O=C(CCCN1CC=C(n2c(=O)[nH]c3ccccc32)CC1)c1ccc(F)cc1
inactive: Potency [1] | Potency [2] | Potency [3] | Potency [4] | Potency [18] | Potency [19]
active: Potency [16] 0.0211 µM

O=C(O)CCc1nc(-c2ccccc2)c(-c2ccccc2)o1
inactive: Potency [1] | Potency [2] | Potency [3] | Potency [4] | Potency [18] | Potency [17] | Potency [20] | Potency [19] | Potency [16]
